High-throughput results deposited in PubChem by several laboratories.
Compounds with a hit are over-represented: about 6.7% of the library has one in this group of screens.
Autofluor counter: flagged as autofluorescent in microsphere protease counterscreen. compound autofluorescence counterscreen, microsphere flow cytometry; stronger effect = higher value. fluorescence intensity (no concentration beside the values). 360,000 tested, 3.1% active. AID 624483; in the data active means fluorescence intensity above about 16000; inconclusive means no clear call, values can overlap the other calls
FBA Mtb inh: inhibitors of M. tuberculosis fructose-bisphosphate aldolase. 360,000 tested, 2.3% active. P9WQA3. purified M. tuberculosis FBA, fluorescence read-out. inhibition, % at 1 µM; in the data active means inhibition above about 27%
BoNT-F LC inh: blocks Botulinum neurotoxin F light chain protease. Multiplex microsphere protease cleavage assay, flow cytometry. inhibition, % at 10 µM. 360,000 tested, 0.22% active. AID 588497; in the data active means inhibition above about 35%, passing the limit was not always enough; inconclusive means no clear call, values can overlap the other calls
BoNT A protease: inhibitors of Botulinum neurotoxin A light chain protease; AID 588499; inhibition, % at 10 µM; multiplex microsphere protease substrate cleavage, flow cytometry; 360,000 tested, 0.17% active
Anthrax LF inh2: anthrax lethal factor protease inhibition; inhibition, % at 10 µM; multiplex microsphere protease cleavage assay, LF; 360,000 tested, 0.12% active; P15917
GDH-TPI inh: GDH-TPI coupled enzyme inhibition counter-screen; GDH-TPI coupled enzyme counterscreen, NADH absorbance; inhibition, % at 4.8 µM; 360,000 tested, 1.2% active; in the data active means inhibition above about 30%
Large screens that a line does not name were inactive. Unless noted, no stated cut-off is given here; in the data, active means inhibition above about 30%; inconclusive means no clear call, values can overlap the other calls; inactive means below that.

COC(=O)C1=C(C(=O)OC)[C@@H]2N(C)c3ccc(OC)cc3[C@@]23C[C@@H](C(=O)OC)N(S(=O)(=O)c2ccc([N+](=O)[O-])cc2)C3=N1	none
C=CCCCOc1ccc(C(=O)O)cc1	Autofluor counter 21372
CCOc1ncccc1C(=O)OCC(=O)Nc1cc(C(C)(C)C)ccc1OC	Autofluor counter inconclusive
COc1cccc(C(=O)NCC(=O)N2CCC3(CC2)NCCc2[nH]cnc23)c1OC	GDH-TPI inh 51
O=C(CSCc1ccc(Cl)cc1)NCCSCc1ccco1	none
Cc1ccc(S(=O)(=O)N/N=C/c2cccc3c2OCCO3)cc1	none
Cc1ccc(-n2c(Cc3cccn3C)nnc2SCC(=O)Nc2ccc3c(c2)OCO3)cc1	Autofluor counter 24086
CCOC(=O)c1c(NC(N)=O)nc2n1CCC2	none
O=C(NCCCN1CCOCC1)c1cc(-c2cccc(Br)c2)nc2ccccc12	none
Cc1nc(=O)c(-c2ccccc2)c(C)n1-c1ccc(S(N)(=O)=O)cc1	none
Oc1c(C=C2N=c3ccccc3=N2)sc(=S)n1-c1ccc2ccccc2c1	none
Cc1ccc(S(=O)(=O)c2c(N)n(CCN3CCOCC3)c3nc4ccccc4nc23)cc1C	none
O=C(Nc1ccc2c(c1)OCCO2)c1cccc(S(=O)(=O)N2CCCCC2)c1	Autofluor counter 21092, BoNT A protease inconclusive
Cc1cccn2c(=O)c3cc(C#N)c(=N)n(CCN4CCOCC4)c3nc12	FBA Mtb inh 53
COc1ccc(NC(=O)N2CC(C)OC(C)C2)cc1OC (stereo not drawn)	Autofluor counter 24184
CCOC(=O)C1CCCN(C(=O)Cc2ccc(OC)c(OC)c2)CC1 (stereo not drawn)	none
COc1ccc2c(c1)/C(=C/c1cc(OC)c(OC)c(OC)c1)C(=O)N2	none
CN1Cc2c(N3CCOCC3)nc3sc(C(=O)c4ccc(Br)cc4)c(N)c3c2CC1(C)C	none (no result: Autofluor counter, BoNT-F LC inh, BoNT A protease, Anthrax LF inh2)
O=C(c1ccc(CS(=O)(=O)Cc2ccc(Cl)cc2)o1)N1CCCC1	Autofluor counter 23181
Cc1cc(Br)ccc1NC(=S)Nc1cccc([N+](=O)[O-])c1	none
CCOc1ccc(-c2c(C(=O)N/N=C/c3ccco3)nnn2-c2nonc2N)cc1	GDH-TPI inh 43
O=C1C=C(c2ccc3[nH]ccc3c2)CCC1	GDH-TPI inh 35.5
Cc1ccc(-n2c(Cc3cccn3C)nnc2SCC(=O)NCc2ccc3c(c2)OCO3)cc1	Autofluor counter 21493
Cc1nc2ccccc2c(=O)n1-c1cccnc1	Autofluor counter 21722, BoNT A protease inconclusive
OCCC1CN(Cc2cnc(N3CCOCC3)s2)CCN1C1CCCC1 (stereo not drawn)	none
O=C(CCN1C(=O)/C(=C\C=C\c2ccccc2)SC1=S)Nc1ccc(C(=O)O)cc1	none
COc1ccc(OC)c(NC(=O)C2CCN(c3cc(-c4ccccc4)nc4ncnn34)CC2)c1	Autofluor counter 22638
CN(C(=O)c1ccc2c(=O)n3c(nc2c1)CCCCC3)c1ccccc1	none
COc1ccc(C=Nc2cccc3c(=O)[nH][nH]c(=O)c23)c2ccccc12	GDH-TPI inh 31
O=C(CCC1CC(=O)Nc2ccccc21)NCc1ccc(F)cc1 (stereo not drawn)	Autofluor counter 18975
CC(=NNC(=S)SCc1ccccc1)c1ccccn1	BoNT-F LC inh 83, BoNT A protease 42, Anthrax LF inh2 57
CCOc1cc(CNn2cnnc2)ccc1OCC(=O)NC1CCCCC1	Autofluor counter 21782
Cc1ccc(Sc2ccc(NC(=O)CCl)cc2)cc1C	none
Nc1cc(C(F)(F)F)ccc1C(=O)O	FBA Mtb inh 76
O=c1c2ccccc2nc(-c2ccccc2)n1CCCN1CCOCC1	Autofluor counter 16595
Cc1cccc(NC(=S)NNC(=O)c2csc(C)c2)c1	none
CC(=NNC(=S)Nc1cccc(Cl)c1)c1ccccn1	BoNT-F LC inh 63, Anthrax LF inh2 41
O=C(NCC(c1cccnc1)N1CCN(c2ccc(F)cc2)CC1)c1cccc(Cl)c1 (stereo not drawn)	none
CC(Cc1ccccc1)C(=O)NCc1ccccn1 (stereo not drawn)	none
CCCCn1c(O)c(C(C)=NCc2cccnc2)c(=O)[nH]c1=O	none (no result: Autofluor counter, BoNT-F LC inh, BoNT A protease, Anthrax LF inh2)
COC(=O)c1ccc(C)c(NC(=O)c2nn(C)c(=O)c3ccccc23)c1	Autofluor counter 22678, BoNT A protease inconclusive
Cc1c(/C=N/NC(=O)c2cccnc2)c2ccccc2n1Cc1ccccc1	Autofluor counter 24760
COc1ccc(NC(=O)C2CCN(c3cnccn3)CC2)cc1OC	none
Cc1cc(C)cc(NC(=O)c2cc3c(=O)n4ccccc4nc3s2)c1	none
CCc1cccc(C)c1NC(=S)NCc1ccccc1	none
CCCCN(CCCC)S(=O)(=O)c1ccc2oc(C(=O)N3CCOCC3)c(C)c2c1	Autofluor counter 24116
Cc1sc2nc(SCCN(C)C)n(-c3ccccc3)c(=O)c2c1-c1ccc(F)cc1	none
Cc1ccccc1CC1(CO)CCCN(Cc2c(C)nn(C)c2Cl)C1 (stereo not drawn)	none
O=C(OCC(=O)N1CCc2ccccc21)c1ccccc1[N+](=O)[O-]	none
Brc1cccc(-c2nnc3sc(CN4CCC5(CC4)OCCO5)cn23)c1	Autofluor counter 24422
COc1cccc(-c2csc(N3CCN(C(=O)Nc4ccccc4OC)CC3)n2)c1	Autofluor counter 21006, BoNT A protease inconclusive
Oc1[nH]c2ccccc2c1/C=N/c1nccs1	GDH-TPI inh 31.1
Cc1ccc(S(=O)(=O)N2C[C@H]3C(=O)C[C@@H](c4ccccc4)N(S(=O)(=O)c4ccc(C)cc4)[C@H]3C[C@H]2c2cccc3ccccc23)cc1	none (no result: GDH-TPI inh)
Cc1ccc(NC(=O)/C=C2\NC(=O)CS2)cc1	none
O=C(Nc1ccc(/C=C/c2nc3ccccc3o2)cc1)c1ccc(F)cc1	GDH-TPI inh 32.7
O=c1cc(Nc2ccc3c(c2)OCCO3)[nH]c(=O)n1-c1ccc(Br)cc1	none
Cc1ccc(S(=O)(=O)NN2C(=O)/C(=C/c3cccs3)SC2=S)cc1	GDH-TPI inh 31.2
CCOc1cccc(C(=O)N(Cc2ccc(F)cc2)C2CCS(=O)(=O)C2)c1 (stereo not drawn)	Autofluor counter 21464, BoNT A protease inconclusive
Cc1cc(F)c(F)c(C(=O)N2CCOCC2)c1	none
Cc1ccc(S(=O)(=O)NCC(=O)N(CC(=O)NCc2ccco2)Cc2cccs2)cc1	Autofluor counter 20378
Cc1ccc(CNc2cnccn2)s1	none
COc1ccc(CN2C(=O)NC(=O)/C(=C/c3ccc([N+](=O)[O-])s3)C2=O)cc1	GDH-TPI inh 31 (no result: Autofluor counter, BoNT-F LC inh, BoNT A protease, Anthrax LF inh2)
COc1cc(-c2nc3ccc(N4CCN(C)CC4)cc3[nH]2)cc(OC)c1OC	FBA Mtb inh active
CC(C)n1c(O)c(C=NCc2ccccc2)c(=O)[nH]c1=S	GDH-TPI inh 39.9
CC(C)CCNC(=O)CN(CCN1CCOCC1)C(=O)Cn1nnc(-c2ccc(F)cc2)n1	Autofluor counter 22983
COc1ccc(-c2cccc([C@H]3[C@@H]4C=CCC[C@@]4(C)C(=O)N3Cc3ccccc3)c2)cc1	none
